Among all 310,000 compounds or so, about 18,000 (5.8%) were called active. Not shown: some 22% with an inconclusive outcome. This excerpt belongs to a sample that is enriched for actives. A number with no mark means an inactive call. Calls come from the whole dose curve; as a rule, active = well fitted inhibition curve with a large enough effect; inconclusive = small, poorly fitted or top-dose-only effect, or another doubt; inactive = no such curve, though single readings can be large or run the other way.
% is set by controls: 0 for no effect and ±100 for the full control effect; potency is the fitted concentration of half-maximal effect.

The nature of this assay: Primary qHTS for delayed death inhibitors of the malarial parasite plastid, 48 hour incubation. Particulars: P. falciparum luciferase growth in erythrocytes; series mostly up to 28.7 µM; activity change, negative = inhibition: at the top concentration. The text has this:
The goal of this screen is to discover new antimalarial compounds that act by inhibiting the development of the apicoplast in the malarial parasite Plasmodium falciparum. The biochemical processes that make this organelle essential for erythrocytic stage parasites are not well understood. However, antibiotics such as azithromycin and tetracycline, which target the apicoplast translational machinery, have a potent antimalarial effect.
We have developed a cell-based assay that measures parasite growth based on the expression of an integrated copy of a firefly luciferase reporter. To detect small molecules that cause this "delayed death" phenotype, erythrocytes infected with the luciferase-expressing parasites were incubated with compounds for either one or two generations, corresponding to 48 and 96 hours, respectively. Compounds that inhibit parasite growth in the second generation, but not the first, should be enriched in antimalarials that target the apicoplast. Growth inhibition is detected by a decrease in luciferase activity.
Assay Provider: David Fidock and Eric Ekland, Columbia University
Keywords: NIH Roadmap, MLPCN, MLI, MLSMR, qHTS, NCGC, qHTS, malaria, luciferase, viability
Four microliters of culture medium (RPMI 1640 with 0.5% w/v Albumax (GIBCO), 24 mM sodium bicarbonate and 10 ug/mL gentamycin) were dispensed by a Multi-drop Combi into white solid 1536-well plates (Grenier) and 23 nL compound was added by a pin tool. Four microliters of infected erythrocytes (2% hematocrit, 0.1% parasitemia final concentration) in culture medium were dispensed and the plates incubated for 48 hours at 37 C in 5% CO2. Two microliters of luciferase detection reagent was added and luminescence was detected by a ViewLux (PerkinElmer) reader.
As to `COc1cc(C2/C(=C(\O)c3ccc4c(c3)CC(C)O4)C(=O)C(=O)N2c2nnc(C)s2)cc(OC)c1OC` (stereo unspecified), the “activity change, negative = inhibition” value is 2.05%. Turning to `CSc1ccc(CCNC(=O)CS(=O)(=O)Cc2nc(-c3ccccc3F)oc2C)cc1`, the “activity change, negative = inhibition” value is 4.97%. Same read-out and setting: to `O=C(NCC1CCCO1)c1ccc(S(=O)(=O)Nc2ccc(F)cc2)cc1` (stereo unspecified) belongs 6.48%; to `COc1cc(C(=O)NCC(=O)NCCSc2ccc(Br)cc2)cc(OC)c1OC`, 37.5%. Still for that read-out and setting: with `Cc1nc2nc(SCC(=O)Nc3cccc(F)c3)[nH]c2cc1Br` the figure was 39.1%.

Turning to `Cc1ccc(NC(=O)CCCNC(=O)c2ccc(Cl)cc2)cc1S(=O)(=O)N1CCOCC1`, the “activity change, negative = inhibition” value is -1.73%. As for `Cc1cc(=O)cc(C)n1-c1ccc(Cl)c(Cl)c1`, the “activity change, negative = inhibition” value is -14.4%.

Consider `O=S(=O)(Nc1cccc(-n2cnnn2)c1)c1cnc(Cl)c(Cl)c1`, for which the “activity change, negative = inhibition” value was -12.1%.

`COc1ccc(CCNC(=O)C2CCCN(S(=O)(=O)c3ccc(OC)cc3)C2)cc1` (stereo unspecified): the Potency is 9.28 µM (active). Regarding `CN(C)P(=S)(Nc1ccccc1)C(Cl)(Cl)Cl` (stereo unspecified), the Potency is 11.7 µM (active). Take `COc1cccc(NC(=O)COC(=O)/C=C/c2ccco2)c1`: the “activity change, negative = inhibition” value is 23.3%. Same read-out and setting: to `O=C(CSc1n[nH]c(-c2cccs2)n1)N1CCCCC1` belongs 25.1%.

With `O=c1c2cc3c(=O)n(CC4CCCO4)c(=O)c3cc2c(=O)n1CC1CCCO1` (stereo unspecified), the “activity change, negative = inhibition” value is 0.809%. On to `O=C(COC(=O)c1ccc2ncsc2c1)Nc1ccc(Cl)cc1`, for which the “activity change, negative = inhibition” value was 47.1%. Take `C=CCNC(=S)N/N=C/c1ccc(C)s1`: the Potency is 4.65 µM (active). As to `O=C1c2cccc(OCC(=O)N3N=C(c4cccs4)CC3c3ccc(F)cc3)c2CCN1Cc1ccccc1` (stereo unspecified), the Potency is 7.38 µM (active). For the compound `Cc1c(C=O)n(C)n(-c2ccccc2)c1=O`, the “activity change, negative = inhibition” value is 8.37%. Take `Cc1c(C(=O)NC2CCCCC2)oc2ccccc12`: the “activity change, negative = inhibition” value was 71.4%.

With `NC(=O)C1CCN(C(=O)c2ccc(F)c(S(=O)(=O)N3CCOCC3)c2)CC1`, the “activity change, negative = inhibition” value is 5%. Still for that read-out and setting: to `CC(OC(=O)c1cc2ccccc2o1)C(=O)Nc1ccc(N2CCOCC2)cc1` (stereo unspecified) belongs -9.79%; to `Cc1sc2nc(CSCC(=O)NC3CCCCC3)[nH]c(=O)c2c1C`, 47.3%. The same measure, in the same setting: with `O=C(O)C1CCCCC1C(=O)N1CCN(S(=O)(=O)c2ccc(F)cc2)CC1` (stereo unspecified) the figure was 17.8%.

In the case of `Cc1cc(C)c(C2C3=C(Nc4c2c(C)nn4-c2ccccn2)c2ccccc2C3=O)c(C)c1` (stereo unspecified), the Potency was 9.28 µM (active).

`Cc1ccc(S(=O)(=O)N2CCC(C(=O)N[C@@H](C)C(=O)NCc3ccco3)CC2)cc1`: the “activity change, negative = inhibition” value was -1.32%. As for `Cc1cccc(C)c1NC(=O)N1CC(C)OC(C)C1` (stereo unspecified), the “activity change, negative = inhibition” value was -2.21%. The same measure, in the same setting: with `Cn1cc(CNC(=O)c2ccc(OC3CCN(Cc4ccccn4)CC3)cc2)cn1` the figure was -19.4%. As for `Clc1ccc(-n2nnnc2-c2cnc(-c3ccccn3)nc2-c2cccs2)cc1`, the Potency was 3.7 µM (active). Consider `CC(C)(C)NC(=O)NC(=O)COC(=O)C1c2ccccc2Oc2ccccc21`, for which the “activity change, negative = inhibition” value is 2.8%. Same read-out and setting: with `Cc1ccc(Nc2nnc(SCC(=O)c3cc4ccccc4o3)s2)cc1C` the figure was 67.4%. For the compound `O=C(CN1CCCCCC1)Nc1ccc(Br)cc1[N+](=O)[O-]`, the “activity change, negative = inhibition” value was 17.6%.

For `CCOc1cccc(NC(=O)C2CCCN(S(=O)(=O)c3ccc(OC)cc3)C2)c1` (stereo unspecified), the Potency was 4.65 µM (active).

Regarding `O=S(=O)(NC1CCCCC1N1CCCCC1)c1ccc(Cl)cc1` (stereo unspecified), the “activity change, negative = inhibition” value was 16.4%. `O=C(CN1CCCSc2ccccc21)N1CCN(S(=O)(=O)c2ccccc2)CC1`: the “activity change, negative = inhibition” value was 4.98%. Take `CNC(=O)CN1C(=O)NC(c2ccccc2)(c2ccccc2)C1=O`: the “activity change, negative = inhibition” value is 19%.

`COc1ccc(NC(=O)NCc2ccc3c(c2)OCO3)c(OC)c1`: the “activity change, negative = inhibition” value is 1.8%. For the compound `COC(=O)c1ccc(CNC(=O)C2CCC(=O)N(Cc3cccc(F)c3)C2)cc1` (stereo unspecified), the “activity change, negative = inhibition” value was -0.0903%. On the same count and under the same terms, to `CCO[C@H]1OC(C(=O)N2CCOCC2)=C[C@@H](c2ccc3c(c2)OCO3)[C@@H]1CCCO` belongs 39.8%. Same read-out and setting: to `O=C(COC(=O)c1cc(S(=O)(=O)N2CCOCC2)ccc1Cl)NCCc1ccccc1` belongs 15.4%; to `Cc1ccc(C)c(NC(=S)NCC(c2cccnc2)N2CCOCC2)c1` (stereo unspecified), 18.8%. The same measure, in the same setting: to `Cc1ccc2c(C)c(C(=O)N(C)Cc3ccncn3)oc2c1C` belongs -0.404%.

Take `Oc1ccc(N=Cc2c(O)ccc3ccccc23)cc1`: the Potency was 9.28 µM (active).

Take `Cc1ccc(NC(=O)COc2ccc(-n3ccnc3)cc2)cc1Cl`: the Potency is 9.28 µM (active).

As for `COc1ccc(C2=NS(=O)(=O)N(C)C(C(=O)N3CCCCC3)=C2)cc1`, the “activity change, negative = inhibition” value is -6.99%. The same measure, in the same setting: to `COc1ccccc1/C=C1\SC(=O)N(CCC(=O)N(C)C2CCS(=O)(=O)C2)C1=O` (stereo unspecified) belongs -8.56%; to `CCn1c(SC(C)C(=O)Nc2ccc(N3CCOCC3)cc2)nnc1-c1ccco1` (stereo unspecified), 7.63%. Regarding `COc1ccc(CNC(=O)C(c2ccc(O)cc2)N(Cc2ccco2)C(=O)c2snc(C(N)=O)c2N)cc1` (stereo unspecified), the Potency was 13.1 µM (active). As for `COC(=O)C1=C(c2ccc3ccccc3c2)C[C@@H]2CC[C@H]1N2C(=O)NCCO`, the “activity change, negative = inhibition” value was 3.2%. `O=S(=O)(Nc1cccc(-c2ccc(N3CCOCC3)nn2)c1)c1ccc(Cl)c(Cl)c1`: the “activity change, negative = inhibition” value was 1.25%.

Take `COCCN1C=C2C(=O)C(C)(OC(=O)C3CCCC3)C(=O)C=C2C=C1c1ccsc1` (stereo unspecified): the “activity change, negative = inhibition” value is 33.1%. With `CCN1CCN(c2ccc(NC(=O)c3cnccn3)cc2)CC1`, the “activity change, negative = inhibition” value was 192%. For `C=CCN1C=C2C(=O)C(C)(OC(=O)CCc3ccccc3)C(=O)C=C2C=C1c1ccc(C#N)cc1` (stereo unspecified), the Potency was 11.7 µM (active).

The values are drawn from PubChem BioAssay AID504832 (National Center for Advancing Translational Sciences (NCATS), 2011).
